Values joined by “and” are separate entries in the source; they are usually repeats but may differ in a detail not shown here. Identical values can stand only once. The campaign covered roughly 86,000 compounds. About 220 (0.26%) were called active. The sample as a whole holds a higher share of actives than the screen did. A number with no mark means an inactive call.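 How the source made its calls: active means mean growth activity at or below -80% and every replicate also at or below -80%; inconclusive means mean at or below -80% but some replicate above -80%; inactive means mean growth activity above -80%.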
Assay: blockers of Clostridium difficile growth – HTS, primary screen (AID 1259249);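 further: 0% = DMSO wells and -100% = levofloxacin 16 µg/mL wells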
Settings: Clostridium difficile clinical isolate growth, OD600, 24 h; active compounds read low; screened at 16 µg/mL (by protocol)

| Structure (SMILES) | growth activity, negative = inhibition |
| --- | --- |
| COc1cccc(NC(=O)N(C)C[C@@H]2Oc3ncc(Br)cc3C(=O)N([C@@H](C)CO)C[C@H]2C)c1 | 4.14% |
| COCC(=O)N1CC[C@@H]2[C@@H](CO)Nc3ccc(-c4ccc(C(=O)N(C)C)cc4)cc3[C@@H]21 | -7.52% |
| C/C=C/c1ccc([C@H]2[C@H](CO)N(C(=O)CN(C)C)C23CN(C(=O)C2CC2)C3)cc1 | -0.638% |
| O=C(C1CCC1)N1C[C@H]2[C@@H](c3ccccc31)[C@H](CO)N2C(=O)Nc1cccc(F)c1 | -2.73% |
| COCC(=O)N1[C@H](CO)[C@H](c2ccccc2C2=CCCCC2)[C@@H]1C#N | -0.454% |
| C[C@@H]1CCCCO[C@H](CN(C)Cc2ccc(C(F)(F)F)cc2)[C@H](C)CN([C@@H](C)CO)C(=O)c2cc(N(C)C)ccc2O1 | 3.85% |
| CC(C)NC(=O)N1[C@@H]2CN(C(=O)C3CCCCC3)c3ccccc3[C@@H]2[C@@H]1CO | -5.28% |
| CN(C)CC(=O)N[C@@H]1CC[C@H](CC(=O)NCc2ccc(Cl)cc2)O[C@H]1CO | 3.53% |
| O=C(C[C@H]1C=C[C@H](NC(=O)Nc2cc(F)ccc2F)[C@@H](CO)O1)NCc1ccccn1 | -1.08% |
| COc1ccccc1NC(=O)N1C[C@H]2[C@@H](c3ccccc31)[C@H](CO)N2Cc1ccc2c(c1)OCO2 | -2.67% |
| O=C(c1cccc(F)c1)N1CC[C@@H]2[C@H](CO)Nc3ccc(C#Cc4ccccc4)cc3[C@@H]21 | 0.292% |
| CO[C@H]1CN(C)C(=O)c2cc(NC(=O)C3CC3)ccc2OC[C@H](C)N(Cc2ccccc2)C[C@H]1C | -3.86% |
| O=C(NC1CCCC1)N1CC(=O)N2[C@H](C1)[C@H](c1ccc(/C=C/c3ccccc3)cc1)[C@@H]2CO | -1.1% |
| CN1c2ccc(-c3cccc(F)c3)cc2[C@H]2[C@H](CCN2C(=O)c2cccc(F)c2)[C@H]1CO | -1.71% |
| COc1ccc(C#Cc2ccc([C@@H]3[C@H](CO)N4C(=O)CN(C(C)=O)C[C@@H]34)cc2)cc1 | -6.73% |
| CCCc1cn(CC[C@@H]2CC[C@@H](NC(=O)C3CC3)[C@H](CO)O2)nn1 | -2.37% |
| CC(=O)Nc1ccc2c(c1)C(=O)N(C)[C@@H]1CC[C@H](CC(=O)NCc3ccccc3)O[C@H]1CO2 | 6.07% |
| COC(=O)[C@@H]1[C@@H](CO)[C@@H]2Cn3c(ccc(-c4ccc(OC)cc4)c3=O)[C@@H]2N1S(C)(=O)=O | -4.77% |
| COc1cccc(S(=O)(=O)N2[C@@H]3CNC[C@H]2C3c2ccc(-c3ccccc3OC)cc2)c1 (stereo not given in full) | 17.5% and 1.35% |
| O=C(C1CCOCC1)N1CC(=O)N2[C@H](CO)[C@H](c3ccc(C#Cc4cccc(F)c4)cc3)[C@H]2C1 | -20.7% |
| C[C@@H]1CN([C@@H](C)CO)C(=O)c2cc(NS(=O)(=O)c3cn(C)cn3)ccc2O[C@@H](C)CCCCO[C@H]1CN(C)S(=O)(=O)c1cccs1 | 1.84% |
| O=C(N[C@@H]1CC[C@@H](CC(=O)N2CCc3ccccc3C2)O[C@H]1CO)C1CC1 | -3.47% |

| Structure (SMILES) | growth activity, negative = inhibition |
| --- | --- |
| COc1ccccc1S(=O)(=O)N1C[C@@H]2N[C@H](C1)C2c1ccc(-c2cccc(C)c2)cc1 (stereo not given in full) | 66.4% and 49% |
| O=C(C[C@@H]1C=C[C@@H](NS(=O)(=O)c2ccccc2)[C@H](CO)O1)N1CCN(c2ccccc2)CC1 | 0.541% |
| COc1cccc(NC(=O)N[C@H]2C=C[C@H](CC(=O)NCc3ccccn3)O[C@@H]2CO)c1 | 6.26% |
| O=C(C[C@H]1CC[C@H]2[C@@H](COC[C@H](O)CN2C(=O)Nc2ccc(Cl)cc2)O1)NCC1CC1 | 7.11% |
| CCCNC(=O)N1CC2(CCN(Cc3ccc(F)cc3)CC2)c2c([nH]c3cc(OC)ccc23)[C@@H]1CO | -2.16% |
| O=C(C1CCOCC1)N1CC2(C1)[C@H](c1ccccc1)[C@H](CO)N2Cc1ccc(Cl)cc1 | -1.43% |
| COc1ccccc1C(=O)N1C[C@H]2[C@@H](c3ccccc31)[C@H](CO)N2C(=O)C1CC1 | -5.43% |
| CCCC(=O)Nc1ccc2c(c1)OC[C@H](C)N(C(=O)CC)C[C@H](C)[C@@H](OC)CN(C)C2=O | -5.26% |
| COc1ccccc1CN1[C@H](CO)[C@@H](c2ccccc2)C12CN(C(=O)c1cnccn1)C2 | 5.54% |
| C[C@@H]1CCCCO[C@@H](CN(C)C(=O)CCC(F)(F)F)[C@H](C)CN([C@@H](C)CO)C(=O)c2cc(NC(=O)CCCN(C)C)ccc2O1 | 2.21% |
| CO[C@@H]1CN(C)C(=O)c2cc(NC(=O)C3CCCC3)ccc2OC[C@@H](C)N(Cc2ccc(F)cc2)C[C@H]1C | 7.43% |
| O=C(C[C@H]1C[C@@H]2c3cc(NC(=O)C4CCOCC4)ccc3O[C@@H]2[C@H](CO)O1)NCC1CC1 | -3.84% |
| C[C@H]1CN([C@@H](C)CO)C(=O)c2cc(C#CC3CCCCC3)cnc2O[C@@H]1CN(C)C(=O)Cc1ccccn1 | -14% |
| N#C[C@@H]1[C@H](c2ccc(-c3cccnc3)cc2)[C@H](CO)N1C(=O)C1CC1 | -3.1% |
| COc1ccc2c3c([nH]c2c1)[C@@H](CO)N(C(=O)c1ccccc1)CC31CCN(Cc2cccnc2)CC1 | 3.57% |
| COc1ccccc1C#Cc1ccc2c(c1)O[C@H](CN(C)Cc1cccnc1)[C@@H](C)CN([C@H](C)CO)S2(=O)=O | 2.69% |
| COc1ccc2c3c([nH]c2c1)[C@H](CO)N(C(=O)Nc1ccc(F)cc1)CC31CN(S(=O)(=O)c2cccc(F)c2)C1 | 0.0849% |
| CN1CCN(C(=O)C[C@H]2CC[C@H]3[C@@H](COC[C@H](O)CN3CC3CCOCC3)O2)CC1 | -4.46% and 6.12% |
| CN1C(=O)c2cc(NC(=O)C3CC3)ccc2OC[C@H]2O[C@H](CC(=O)O)CC[C@H]21 | 3.37% |
| C/C=C/c1ccc([C@@H]2[C@H](CO)N(CCC(F)(F)F)C23CN(C(=O)CC)C3)cc1 | 8.71% |
| Cc1cccc(-c2ccc(C3[C@@H]4CN(C(=O)Nc5ccc(C(F)(F)F)cc5)C[C@H]3N4)cc2)c1 (stereo not given in full) | -94.2% (active) and -85.7% (active) |
| N#C[C@H]1[C@@H](c2ccccc2C2=CCCC2)[C@H](CO)N1C(=O)c1cccc(F)c1 | -5.69% |

| Structure (SMILES) | growth activity, negative = inhibition |
| --- | --- |
| COc1ccc2c3c(n(C)c2c1)[C@H](CO)N(Cc1ccccc1)CC31CN(C(=O)c2ccccc2F)C1 | 20.3% |
| COc1ccc2c3c(n(C)c2c1)[C@H](CO)N(C(=O)c1ccncc1)CC31CCN(CC2CC2)CC1 | -4.02% |
| COCC(=O)N1CC2(C1)[C@@H](c1ccc(-c3cccc(F)c3)cc1)[C@@H](CO)N2C(=O)COC | -0.178% |
| CN1C(=O)c2cc(NC(=O)c3cnccn3)ccc2OC[C@H]2O[C@@H](CC(=O)NCC3CCCCC3)CC[C@@H]21 | 0.457% |
| COc1cccc(NC(=O)N(C)C[C@H]2Oc3cc(/C=C/c4ccccc4)ccc3S(=O)(=O)N([C@H](C)CO)C[C@@H]2C)c1 | 5.84% |
| CCNC(=O)C[C@H]1CC[C@@H]2[C@H](COc3ccc(NC(=O)Nc4cccc(Cl)c4)cc3C(=O)N2C)O1 | -2.43% |
| O=C(NCC1CC1)[C@@H]1[C@@H](CO)[C@@H]2Cn3c(ccc(-c4ccccc4)c3=O)[C@H]1N2Cc1nccs1 | -2.44% |
| O=C(C[C@@H]1CC[C@@H](NC(=O)C2CCOCC2)[C@H](CO)O1)NCC1CC1 | 1.16% |
| COCC#Cc1ccc([C@H]2[C@H]3CN(Cc4ccncc4)CCCCN3[C@H]2CO)cc1 | 13.5% |
| CC(C)NC(=O)N(C)C[C@H]1Oc2ncc(-c3cccc(C#N)c3)cc2C(=O)N([C@@H](C)CO)C[C@H]1C | 5.25% |
| COc1cccc(S(=O)(=O)N(C)C[C@@H]2Oc3ncc(-c4cccc(C(=O)N(C)C)c4)cc3C(=O)N([C@H](C)CO)C[C@H]2C)c1 | -3.2% |
| Cc1nc(N2[C@H](CO)[C@H](c3ccccc3)[C@H]2CNCC2CCC2)sc1C | 8.18% |
| O=C(C1CCCCC1)N1C[C@@H]2N[C@H](C1)C2c1ccc(-c2cccc(F)c2)cc1 (stereo not given in full) | 56.1% and 10.9% |
| COc1ccccc1CN1CC[C@@H]2[C@@H](CO)Nc3ccc(C#Cc4ccccc4)cc3[C@@H]21 | -94.5% (active) |
| C[C@H](NC(=O)[C@@H]1[C@@H](CO)[C@@H]2Cn3c(ccc(-c4cccc(F)c4)c3=O)[C@@H]2N1C)c1ccccc1 | -2.53% |
| CN1CCCCN2[C@@H](CO)[C@@H](c3ccc(C4=CCCC4)cc3)[C@@H]2C1 | 0.437% |
| CN(C)C(=O)c1ccc(-c2ccc(C3[C@@H]4CN(C(=O)Nc5ccccc5)C[C@H]3N4)cc2)cc1 (stereo not given in full) | 4.58% |
| CCCNC(=O)N1CC2(C1)[C@@H](c1ccccc1)[C@@H](CO)N2C(=O)CC1CC1 | -0.374% |
| O=C(C[C@@H]1CC[C@@H](NC(=O)c2cccnc2)[C@H](CO)O1)NCCN1CCCCC1 | -5.37% |
| COC(=O)C[C@H]1C[C@H]2c3cc(NC(=O)Nc4ccccc4F)ccc3O[C@H]2[C@H](CO)O1 | 2.15% |
| C/C=C/c1ccc([C@H]2[C@@H](CO)N(C(=O)CC)[C@H]2CN(C)C(=O)C2CC2)cc1 | -2.06% |
